AmpC inh det – inhibitors of E. coli AmpC beta-lactamase with detergent; P00811; purified AmpC, nitrocefin hydrolysis with detergent; Potency, µM (doses to about 28.7 µM), for inactives: at the top dose activity change, negative = inhibition; actives 0.09% (n = 71,000); AID 584; active means well fitted curve in the direction sought with a large enough effect; inconclusive means small, poorly fitted or top-dose-only effect; further: on the % scale 0 is the no-effect control and ±100 the full control effect
Target sequence (P00811 whole entry, looked up): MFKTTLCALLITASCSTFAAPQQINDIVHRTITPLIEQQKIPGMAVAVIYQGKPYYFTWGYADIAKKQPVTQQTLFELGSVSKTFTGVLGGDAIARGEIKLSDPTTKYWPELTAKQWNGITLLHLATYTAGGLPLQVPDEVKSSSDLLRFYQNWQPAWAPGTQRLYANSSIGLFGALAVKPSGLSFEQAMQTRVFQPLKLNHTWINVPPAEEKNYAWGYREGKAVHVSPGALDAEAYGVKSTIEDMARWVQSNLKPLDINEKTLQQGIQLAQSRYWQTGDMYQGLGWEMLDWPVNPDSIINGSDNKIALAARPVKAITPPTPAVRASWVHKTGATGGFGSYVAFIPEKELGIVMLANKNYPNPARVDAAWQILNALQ
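E. coli AmpC (5.3 nM) in 20 mM phosphate pH 7.0 with 0.01% Triton X-100, preincubated 15 min RT with compound; nitrocefin (2 uL of 800 uM stock) hydrolysis followed by 480 nm absorbance every 20 s over 4 min.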
AmpC nodet inh – AmpC beta-lactamase inhibition, detergent-free assay. AID 585. Potency, µM (doses to about 28.7 µM), for inactives: top-dose activity change, negative = inhibition. AmpC nitrocefin hydrolysis, absorbance 480 nm, no detergent. P00811. actives 1.8% (n = 71,000); further: % of control where 0% means no effect
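AmpC, 20 mM phosphate pH 7.0; 15 min cpd preinc, RT; start with nitrocefin (800 uM stock); A480 kinetic read, 20 s intervals, 4 min. No-enzyme wells = negative control.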
Anthrax LT inh – blocks cellular internalization of anthrax lethal toxin; Cells, anthrax lethal toxin internalization, FRET ratio (460/530); Potency, µM (series often up to 40 µM), for inactives: top-dose activity change, negative = inhibition, most hits filed as inhibitors; actives 0.67% (n = 70,000); further: on the % scale 0 is the no-effect control and ±100 the full control effect; nearly all actives have a fitted effect of over 50% in size
Prx2 Sm inh – blocks S. mansoni peroxiredoxin 2 enzymatic activity; Potency, µM; AID 448; actives 0.07% (n = 65,000); S. mansoni Prx2 activity coupled to TGR/GSH (TGR is thioredoxin glutathione reductase), NADPH fluorescence loss, qHTS
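Purified S. mansoni TGR and Prx2 in pH 7.4 phosphate buffer with EDTA and Tween-20 were preincubated with compounds for 15 min. Further NADPH/GSH was added, then a 2.5 mM H2O2 aliquot initiated turnover, followed kinetically by NADPH fluorescence.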
* marks the source's active call; other numbers are inactive results; u = inconclusive; x = no result shown; [ ] = another dose, or the depositor's remark. An excerpt weighted towards active compounds, which were near 2.4% of everything screened. Unless noted, the call rests on the fitted dose curve. Potency means the concentration at half of the fitted maximal effect.

SMILES	AmpC inh det	AmpC nodet inh	Anthrax LT inh	Prx2 Sm inh
Cc1ccccc1-c1cc(N(C)Cc2ccco2)ncn1	-1%	11%	-5%	>11
CN(Cc1ccccc1)C(=O)CCS(=O)(=O)c1ccc2c(c1)n(C)c(=O)c(=O)n2C	14%	4µM*[single pt active]	u	>57
C[C@@H]1[C@H]2CC[C@@H]3[C@@H]4CC=C5C[C@@H](N(C)C)CC[C@]5(C)[C@@H]4CC[C@@]32CN1C	-1%[12.8 µM]	13%[12.8 µM]	4µM*	>57
Cc1ccccc1-c1nc(CS(=O)CC(=O)NCc2ccccc2)c(C)o1 (stereo unspecified)	13%	4µM*[single pt active]	-5%	>57
COc1ccc(C2CC(c3ccc(Cl)cc3Cl)n3nc(N)nc3N2)cc1 (stereo unspecified)	14%	108%	14%	>57
COc1cccc(Cn2c(=O)cnc3cnc(Nc4cccc(OC)c4)nc32)c1	2%	12%	u	>57
CCCCNC(=O)c1ccc2nc(-c3ccco3)c(-c3ccco3)nc2c1	8%	4µM*[single pt active]	-8%	>57
O=C(NCCc1ccccc1)c1noc2c1CCc1ccccc1-2	-5%	-24%	-11%	>57
CS(=O)(=O)N1CCC[C@@]2(CCN(C(c3ccccc3)c3ccccc3)C2)C1	-3%	122%	3%	>57
Cc1n[nH]c(C)c1S(=O)(=O)N1CCCC(C(=O)NCc2cccs2)C1 (stereo unspecified)	-1%	14%	-3%	>57
S[C@@H]1CCCN(Cc2ccccc2)C1	-6%[5.75 µM]	7%[5.75 µM]	-17%[8 µM]	u
Cc1cc(O)ccc1Nc1nc2ccccc2nc1Nc1ccc(O)cc1C	4%	13µM*	16%	x
CCOC(=O)C1[C@H]2C(=O)N(C(C)c3ccc(OC)cc3)C[C@]23C=C[C@H]1O3 (stereo partly specified)	-2%	-11%	u	>57
c1ccc(CNc2ccnc(-c3cccnc3)n2)cc1	0%	46%	u	>57
CC[C@@H](c1ccccc1)n1c(=O)n2n(c1=O)[C@H]1[C@H](O)[C@H]3O[C@H]3C(=O)[C@H]1CC2	x	x	6%[8 µM]	x
Cn1c(=O)c2cc(S(=O)(=O)NC(Cc3ccccc3)C(=O)NCc3ccco3)ccc2n(C)c1=O (stereo unspecified)	10%	4µM*[single pt active]	-4%	>57
Cc1cc(N2CCCN(C)CC2)nc2cc(Cl)ccc12	6%	37%	10µM*	x
CCOCC(=O)Nc1ccc2c(c1)OCCO2	-3%	10%	-5%	>57
C/C(=C\[C@@H](NP(=O)(c1ccccc1)c1ccccc1)c1ccccc1)CO[Si](c1ccccc1)(c1ccccc1)C(C)(C)C	13%	5%	-13%	x
Cn1c(C(=O)NCCN2CCN(c3ccccc3F)CC2)cc2c(=O)n(C)c3ccccc3c21	16%	4µM*[single pt active]	-6%	>57
O=C(Cn1ncc2c(=O)oc3ccccc3c21)N1CCN(C(=O)c2ccco2)CC1	-2%	5%	-4%	u
CC(C)N(Cc1nc(-c2ccccc2)no1)C(=O)COc1ccccc1	14%	4µM*[single pt active]	u	>57
Cn1c(NC(=O)c2cccc(Cn3cc(Cl)cn3)c2)nc2ccccc21	-2%	-4%	9%	>57
CCOc1ccc2ccccc2c1C(=O)N[C@@H]1C(=O)N2[C@@H]1SC(C)(C)[C@@H]2C(=O)O	0.05µM*	0.032µM*	4%[3.58 µM]	>57
Cc1cccc2cc(C#N)c(SCC(=O)N3CC(=O)Nc4ccccc43)nc12	-4%	16µM*[single pt active]	-12%	>57
SMILES	AmpC inh det	AmpC nodet inh	Anthrax LT inh	Prx2 Sm inh
COc1ccc2[nH]cc(CCNc3ncnc4ccc(-c5ccccc5OC)cc34)c2c1	9%	10%	10µM*	>57
N#Cc1ccc(CN2CCC3(CC2)CCN(C(=O)c2ccncc2)CC3)cc1	1%	2%	u	>57
Cc1ccccc1OCc1nc(-c2ccc(NC(=O)c3ccco3)cc2)no1	1%	-4%	u	>57
Cc1cc(NS(=O)(=O)c2ccc(NC(=O)Cc3cccs3)cc2)no1	-2%	5%	2%	>57
COC(=O)c1cc(NC2c3ccccc3C(=O)N2c2cccnc2)cc(C(=O)OC)c1 (stereo unspecified)	13%	4µM*[single pt active]	5%	>57
CCN(CC)S(=O)(=O)c1ccc(NC2c3ccccc3C(=O)N2Cc2ccc3c(c2)OCO3)cc1 (stereo unspecified)	15%	4µM*[single pt active]	u	>57
O=C(CCCOc1ccccc1)Nc1nnc(C2CCCO2)s1 (stereo unspecified)	13%	10µM*[single pt active]	0%	>57
c1cn(-c2cc(-c3ccc4c(c3)OCO4)ncn2)cn1	2%	15%	5%	>57
CCOC(=O)Cc1csc(NC(=O)c2c(-c3ccccc3)noc2C)n1	-3%	24%	0%	x

Screening results (PubChem BioAssay)
